# Bioassay records from PubChem BioAssay.
# FBW7 activator = FBW7 E3 ligase activators, primary screen, biochemical, AlphaScreen, human | 650,000 tested, 0.13% active | AID 1259310, 2017 | F-box/WD repeat-containing protein 7 (Homo sapiens), Q969H0 | AlphaScreen FBW7–phospho-cyclin E peptide binding, activator screen | normalized activity (activation), % at 26.1 µM; in the data active = normalized activity above about 1.9%;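 note: purified mutant Fbw7 with reduced substrate affinity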
# Target sequence (Q969H0 whole entry, looked up): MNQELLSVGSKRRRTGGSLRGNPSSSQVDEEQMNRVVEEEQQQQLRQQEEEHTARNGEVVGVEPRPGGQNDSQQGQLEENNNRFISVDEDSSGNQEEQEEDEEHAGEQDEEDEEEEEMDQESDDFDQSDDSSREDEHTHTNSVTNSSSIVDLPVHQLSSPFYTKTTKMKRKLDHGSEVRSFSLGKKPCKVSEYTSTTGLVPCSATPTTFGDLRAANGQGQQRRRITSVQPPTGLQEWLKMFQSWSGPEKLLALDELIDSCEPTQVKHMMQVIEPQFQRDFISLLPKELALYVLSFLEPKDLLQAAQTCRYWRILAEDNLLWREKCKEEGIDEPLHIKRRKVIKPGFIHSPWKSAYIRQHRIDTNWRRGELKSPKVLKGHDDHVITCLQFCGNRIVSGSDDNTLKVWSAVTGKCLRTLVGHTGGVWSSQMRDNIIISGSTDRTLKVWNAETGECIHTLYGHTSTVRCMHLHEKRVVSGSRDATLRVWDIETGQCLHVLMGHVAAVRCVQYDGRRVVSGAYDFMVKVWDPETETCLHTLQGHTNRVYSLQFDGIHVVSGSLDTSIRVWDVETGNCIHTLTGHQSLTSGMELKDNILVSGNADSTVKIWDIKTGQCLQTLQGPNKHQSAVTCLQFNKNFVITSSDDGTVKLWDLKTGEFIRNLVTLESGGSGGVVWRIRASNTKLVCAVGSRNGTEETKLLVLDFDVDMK
# TEAD-YAP block = TEAD-YAP interaction inhibition, primary screen, TEAD-YAP interaction inhibitor project, luminescence, HEK-TIYL cells; AID 1259422, 2018; inhibition, % at 9.12 µM; TEAD-Gal4/YAP UAS-luciferase luminescence; 640,000 tested, 1.4% active; in the data active = inhibition above about 32%
# MITF inh = MITF inhibitors, primary screen, biochemical, AlphaScreen, human | Microphthalmia-associated transcription factor (Homo sapiens), O75030 | inhibition, % at 2.6 µM | AlphaScreen MITF homodimerization, bead proximity signal | 650,000 tested, 0.91% active; in the data active = inhibition above about 50%
# GPR151 ag = activators of human GPR151, primary screen, cell-based, PathHunter beta-arrestin, luminescence; 650,000 tested, 1% active; AID 1508602, 2020; G-protein coupled receptor 151 (Homo sapiens), Q8TDV0; activation, % at 11.2 µM; PathHunter beta-arrestin GPR151 cells; in the data active = activation above about 4.9%
# A number is an active result; 0 = inactive. Hits are enriched below; roughly 3.5% of the tested compounds scored in any of these assays.
SMILES,FBW7 activator,TEAD-YAP block,MITF inh,GPR151 ag
O=C(N/C(=C\c1cccc(F)c1)C(=O)N1CCC(O)CC1)c1ccccc1Br,0,0,0,0
COc1cc(OC)cc(C(=O)NCc2nnc(SCC(=O)N3N=C(c4cccs4)CC3c3ccc(C)cc3)n2-c2ccccc2)c1 (configuration not stated),0,0,0,0
COc1ccc(-n2cc(-c3ccccc3)[n+]3c2SCC3)cc1,0,58.9,0,0
CCOc1cc(C=O)ccc1Oc1ccc([N+](=O)[O-])cn1,0,0,0,0
COC(=O)c1c(N)sc(C(=O)Nc2cc(C)ccc2C)c1C,0,79,0,0
CN(C)CCOc1cc(-c2cn[nH]c2)ccc1NC(=O)C(O)c1ccc(F)cc1 (configuration not stated),0,0,0,0
COc1ccc(-c2csc(NC(=O)C3=COCCO3)n2)cc1,0,0,0,0
Cc1ccc(S(=O)(=O)Nc2ccccc2C(=O)Nc2nc(-c3ccccc3)cs2)cc1,0,33.8,0,0
CCSCc1nnc(SCC(=O)c2ccc(Br)cc2)n1C,0,0,0,0
COc1cc(C(=O)N/N=C(\C)c2cccs2)cc(OC)c1OC,0,54,0,0
CC(=O)Nc1ccc(S(=O)(=O)N2CCN(Cc3cccc(Br)c3)CC2)cc1,0,0,0,0
CNCCCOc1c(C)cc(Cl)cc1Br,0,0,0,0
CC1=NN(C(N)=S)C(=O)C1N=Nc1ccccc1O (configuration not stated),0,0,58.0,0
COc1ccc(C(=O)N2CCN(C(=O)c3cccnc3)CC2)cc1,0,0,0,0
O=C(Nc1ccncc1)c1ccc2c(c1)C(=O)N(C1CCCCC1)C2=O,0,32.2,0,0
NNC(=O)c1cccc(C(=O)NN)n1,0,0,0,0
CCOC(=O)CN1CCN(c2ccc(Br)cn2)CC1,0,44,0,0
CC(C)c1ccc(Nc2nccn3c(-c4ccoc4)cnc23)cc1,2.3,0,0,0
CCN1CCCC1CNC(=O)Cn1cnc2sc(C)c(S(=O)(=O)N3CCOCC3)c2c1=O (configuration not stated),0,0,0,0
O=C(OC1CCS(=O)(=O)C1)c1ccccc1[N+](=O)[O-] (configuration not stated),0,0,0,0
O=c1[nH]c(C2CC2)nc2cc(-c3cnn(-c4ccc(Cl)cc4)c3)ccc12,0,60,0,0
CC[n+]1c(/C=C2\C=Cc3cc(C)ccc3N2C)sc(C)c1C,0,61,0,0
c1ccc(-c2csc(Nc3ccnc(Nc4ccc(N5CCOCC5)cc4)c3)n2)cc1,0,64.3,0,0
COc1ccc(S(=O)(=O)N2CCCc3ccccc32)cc1C,0,37,0,0
COc1ccc(Cc2cnc(NC(=O)c3ccc(C)cc3)s2)cc1,0,49.9,0,0
SMILES,FBW7 activator,TEAD-YAP block,MITF inh,GPR151 ag
COc1ccc(-c2cc(C(=O)N/N=C\c3ccc(N(C)C)cc3)[nH]n2)cc1,0,44.7,0,0
Cn1cnc(-c2ccccc2Nc2nc(Nc3ccc(N4CCOCC4)cc3)ncc2Cl)n1,0,33,0,0
COc1ccc(Cc2noc(-c3ccc([N+](=O)[O-])cc3)n2)cc1,0,0,0,0
CCOc1ccc(-n2nnnc2-c2nc3ccccc3s2)cc1,0,42,0,0
Cc1cc(=O)oc2c1ccc1oc(C(=O)c3ccccc3)c(-c3ccccc3)c12,0,72.0,0,0
COC(=O)C1=CN(Cc2ccc(F)cc2)C=C(C(=O)OC)C1c1ccccc1OC(C)C,5.0,0,0,0
COc1ccccc1OCCCOc1ccc(C)cc1OC,0,0,0,0
COc1ccc(C2C(C#N)=C(N)Oc3c2sc2ccccc32)c2ccccc12 (configuration not stated),0,0,0,0
Cc1ccc(/C=C2\SC(=S)N(CCCC(=O)OCCN(C)C)C2=O)cc1,0,93,0,0
COc1ccc(/C(C)=N/NC(=O)c2ccccc2)cc1OC,0,0,0,0
N#CC(C#N)=NNc1ccc2c(c1)OCO2,0,39.3,0,0
COc1ccc(-c2noc(Nc3ccc(C(C)C)cc3)n2)cc1,0,0,0,0
Cn1nnc(NC(=S)NC(=O)c2ccc3c(c2)OCO3)n1,0,0,0,0
O=C(Nc1ccc(-c2ccc(N3CCCCC3)nn2)cc1)c1cccs1,7.4,0,0,0
Cc1cc(Nc2ccc3c(c2)OCO3)nc(-n2nc(C)cc2C)n1,0,61.3,0,0
COc1cccc(NC(=O)c2cc(C(C)C)n(-c3nc4ccccc4s3)n2)c1,0,48,0,0
COc1ccc(CN2CCN(Cc3ccc(F)cc3)CC2)cc1OC,0,0,0,0
C#CCOc1ccc(/C=C2/SC(=S)N(CCC(=O)O)C2=O)cc1,0,58,0,0
CCN(CC)c1nc2cc(OC)ccc2cc1C#N,2.3,0,0,0
COc1cc(C(=O)Nc2cccc(C(=O)Nc3cccc4ccccc34)c2)cc(OC)c1OC,0,64,0,0
CSCCC(NC(=O)CCN1C(=O)c2ccccc2C1=O)C(=O)O (configuration not stated),0,0,0,0
COc1ccc2occ(C(=O)c3oc4ccc(Cl)cc4c3N)c2c1,0,57,0,0
Cc1cccc(N2C(=O)/C(=C/C=C/c3ccco3)C(=O)NC2=S)c1,0,0,58,0
COc1cccc(CNC(=O)c2[nH]c3cc(-c4cn[nH]c4)ccc3c2CN2CC(N)C2)c1,0,0,0,0
COc1ccccc1N1CCN(c2ncnc3c2cnn3-c2ccc(C)cc2C)CC1,0,58,0,0
SMILES,FBW7 activator,TEAD-YAP block,MITF inh,GPR151 ag
O=C(Nc1cccc(I)c1)c1cc([N+](=O)[O-])ccc1Cl,0,45,0,0
Cc1ccccc1C(=O)Nc1sc(C)c(C)c1-c1nc2ccccc2s1,0,0,0,0
CN(CC(=O)Nc1cccc(C(F)(F)F)c1)S(=O)(=O)c1ccc2c(c1)CCC(=O)N2,0,0,0,0
C=CCN1C(=O)/C(=c2\sc3n(c2=O)C(c2ccccc2)C(C(=O)OCC)=C(C)N=3)c2ccccc21 (configuration not stated),0,0,0,0
Cc1cnc(Nc2ccc(N3CCOCC3)cc2)nc1NCc1cccnc1,0,0,0,0
O=C(CCCCC(=O)N/N=C/c1ccccc1O)N/N=C/c1ccccc1O,0,40,0,0
COc1cc(-c2nc3sc(C)c(C)c3c(=O)o2)cc(OC)c1OC,2.3,0,0,0
Cc1cc(C)n(CCNC2CCN(c3cccc(NC(=O)CC4CCCC4)c3)CC2)n1,0,42,0,0
CN1CCN(C(=O)c2ccc(-c3nc(NCCN4CCOCC4)c4ncn(-c5ccsc5)c4n3)cc2)CC1,0,0,0,0
Cc1csc(NC(=O)CSc2nnc(-c3cccnc3)n2-c2cccc(C)c2C)n1,0,0,0,0
